Experimental data: PubChem BioAssay (NCATS)
Inconclusive results are not listed. Activity calls are given as the source filed them. Calls follow the shape of the dose curve; as a rule, active = well fitted inhibition curve with a large enough effect; inconclusive = small, poorly fitted or top-dose-only effect; inactive = no such curve, though single readings can be large or run the other way.

biological target: Retinaldehyde dehydrogenase 3 (Homo sapiens) (UniProt P47895); experiment: qHTS for Inhibitors of the Aldehyde Dehydrogenase Family (ALDH1A3) Validation screen (AID 2061312); conditions: ALDH1A3 enzyme inhibition qHTS validation, fluorescence; series mostly up to 84.7 µM; activity change, negative = inhibition: at the top concentration; also: nearly all actives have a fitted effect of over 45% in size; also: potency is read from the fitted curve at half-maximal effect; as to activity change, negative = inhibition: % is scaled to controls: 0 for no effect and ±100 for the full control effect

SMILES | activity change, negative = inhibition | Potency
COc1cc(CCc2cc(NC(=O)c3ccc(N4CC(C)NC(C)C4)cc3)n[nH]2)cc(OC)c1 (stereo not given) | 151% (inactive) | 
CCCC(Nc1nc(-c2ccc(NC(=O)NCC)c(OC)c2)ncc1C)c1cccnc1 (stereo not given) | 83.4% (inactive) | 
Cc1ccccc1CN1CCn2c1nc1c(c2=O)CN(Cc2ccccc2)CC1 | 42.2% (inactive) | 
O=C(NC/C=C/CN1CCN(c2cccc(Cl)c2Cl)CC1)c1ccc(-c2ccccn2)cc1 | -4.57% (inactive) | 
NC(=O)c1ccc(F)c2c1C[C@@H](N(C1CCC1)C1CCC1)CO2 | -20.2% (inactive) | 
CC[C@@H](N)CNc1ccnc(-c2cc(-c3cnn(C)c3)ccc2O)n1 | 11% (inactive) | 
Nc1nc(CC(=O)Nc2ccc(CCNCC(O)c3ccccc3)cc2)cs1 (stereo not given) | 151% (inactive) | 
FC(F)(F)c1cc(C(F)(F)F)c2ccc3nc(-c4nnco4)cn3c2n1 | -9.26% (inactive) | 
Cc1c(OCc2cccc(-c3ccc(C(=O)O)cc3)c2)cc2c(c1C)C(=O)C(C1CCCC1)C2 (stereo not given) | -0.999% (inactive) | 
CN(CCc1ccc(Nc2ncc(-c3cccnc3)s2)cc1)Cc1ccccc1 | 228% (inactive) | 
O=C(O)[C@@H]1C[C@H]2C[C@@H](CCc3nn[nH]n3)CC[C@H]2CN1 |  | 10 µM (active)
CN(C)CC(c1ccc(O)cc1)C1(O)CCCCC1 (stereo not given) | 6.81% (inactive) | 
CCOc1ccc(-n2c([C@@H](C)N(Cc3cccnc3)C(=O)Cc3ccc(OC(F)(F)F)cc3)nc3ncccc3c2=O)cc1 | 50.9% (inactive) | 
CC(C)c1ccc(-c2cc(=O)c3ccccc3o2)cc1 | 1.77% (inactive) | 
Cc1cc(C)c(-c2csc(NC(=O)c3ccccc3)n2)c(C)c1 | 80.4% (inactive) | 
O=C(c1ccc(F)cc1)C1CCN(CCn2c(=O)nc3n(c2=O)CCCC3)CC1 | -32.9% (inactive) | 
CCOC(=O)CCC(=O)O[C@H]1[C@H](O[C@@H]2[C@@H](C)[C@H](O[C@H]3C[C@@](C)(OC)[C@@H](O)[C@H](C)O3)[C@@H](C)C(=O)O[C@H](CC)[C@@](C)(O)[C@H](O)[C@@H](C)C(=O)[C@H](C)CC2(C)O)O[C@H](C)C[C@@H]1N(C)C (stereo not given in full) | 74.8% (inactive) | 
CC(C)c1nc(-c2ccc(NC(=O)Nc3cccc(C(F)(F)F)c3)c3ccccc23)c2c(N)nccn12 | -18.6% (inactive) | 
C[C@@H]1C(=O)O[C@H]2CC34[C@H]5C[C@@H](C(C)(C)C)C36[C@@H](OC(=O)[C@@H]6O)OC4(C(=O)O5)[C@]21O (stereo not given in full) | 12.8% (inactive) | 
CC(=O)N(C)C1(c2ccccc2)CCN(CCC[C@]2(c3ccc(Cl)c(Cl)c3)CCCN(C(=O)c3ccccc3)C2)CC1 | 295% (inactive) | 

SMILES | activity change, negative = inhibition | Potency
COc1ccc(C(=O)NCc2cc(C(C)C)no2)cc1OC1CCN(C)CC1 | 1.2% (inactive) | 
Cc1onc(-c2ccccc2)c1C(=O)N1CCN(c2ccc([N+](=O)[O-])cc2Cl)CC1 | -74.8% (inactive) | 
C=C[C@]1(C)C[C@@H](OC(=O)CSC2C[C@H]3CC[C@@H](C2)N3C)[C@]2(C)[C@H](C)CC[C@]3(CCC(=O)[C@H]32)[C@@H](C)[C@@H]1O (stereo not given in full) | 38.9% (inactive) | 
COc1cc(-n2cnc3cc(-c4ccc(Cl)cc4)sc3c2=O)ccc1OCCN1CCCC1 | 158% (inactive) | 
COc1cc(N2CCOCC2)ccc1NC(=O)c1csc(-c2cccnc2)n1 | -5.28% (inactive) | 
CNc1nc(NCc2ccc(NS(C)(=O)=O)cc2Cl)cc(-c2ccccn2)n1 | 37.1% (inactive) | 
O=C(NCc1cccc(O)c1)c1cc2cc(F)ccc2[nH]1 | -19.6% (inactive) | 
CC(C)(C)c1ccc2c(c1)CC[C@H]2NC(=O)Nc1cccc2[nH]ncc12 | -29.4% (inactive) | 
COc1cccc(N2CCN(C3=Nc4c(F)cccc4[C@H](CC(=O)O)N3c3cc(C(F)(F)F)ccc3OC)CC2)c1 | -25% (inactive) | 
CC1(C)CC(NC(=O)C(=O)Nc2ccc(Br)cc2)CC(C)(C)N1 | 123% (inactive) | 
Cc1cc(C(=O)Cn2cc(C#N)ccc2=O)c(C)n1Cc1ccccc1 | 2.09% (inactive) | 
Cc1cccc(C)c1OCc1cc(C(=O)N2CCC(c3ccncc3)CC2)no1 | 30.5% (inactive) | 
COc1c(F)cccc1C(=O)N1C[C@@H](C)CC[C@H]1CNc1ccc(Br)cn1 | 14.5% (inactive) | 
CNc1cc(OC)c(C(=O)N[C@@H]2CCN(Cc3ccccc3)[C@@H]2C)cc1Cl | 154% (inactive) | 
CC(C)[C@@H](c1ccc(C(F)(F)F)cc1CN(Cc1cc(C(F)(F)F)cc(C(F)(F)F)c1)c1nnn(C)n1)N1CCC(C(=O)O)CC1 | 4.07% (inactive) | 
O=C(Nc1ccc(S(=O)(=O)Nc2nccs2)cc1)C(c1ccccc1)c1ccccc1 | -2.9% (inactive) | 
Cc1ccc(-n2nc(C(C)(C)C)cc2NC(=O)Nc2cc(COc3cccnc3)[nH]n2)cc1 | 31.9% (inactive) | 
COc1ccc([C@H]2CNC(=O)C2)cc1OC1CCCC1 | -18.5% (inactive) | 
COC(=O)c1sccc1S(=O)(=O)Nc1ccc(Nc2ccccc2)cc1OC | -15.6% (inactive) | 
CCN[C@@H]1C[C@H](N)[C@@H](O[C@H]2OC(CN)=CC[C@H]2N)[C@H](O)[C@H]1O[C@H]1OC[C@](C)(O)[C@H](NC)[C@H]1O | 78.6% [at 42.4 µM] (inactive) | 

biological target: Retinaldehyde dehydrogenase 3 (Homo sapiens) (UniProt P47895); experiment: qHTS for Inhibitors of the Aldehyde Dehydrogenase Family (ALDH1A3) Primary screen (AID 2061315); conditions: ALDH inhibition qHTS; series mostly up to 56 µM; activity change, negative = inhibition: at the top concentration;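 also: plate controls were DMSO vehicle for no effect and reference inhibitor for full effect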

SMILES | activity change, negative = inhibition | Potency
COc1cc(CCc2cc(NC(=O)c3ccc(N4CC(C)NC(C)C4)cc3)n[nH]2)cc(OC)c1 (stereo not given) | 26% (inactive) | 
CCCC(Nc1nc(-c2ccc(NC(=O)NCC)c(OC)c2)ncc1C)c1cccnc1 (stereo not given) | 1.37% (inactive) | 
Cc1ccccc1CN1CCn2c1nc1c(c2=O)CN(Cc2ccccc2)CC1 | -10.2% (inactive) | 
O=C(NC/C=C/CN1CCN(c2cccc(Cl)c2Cl)CC1)c1ccc(-c2ccccn2)cc1 | -4.49% (inactive) | 
NC(=O)c1ccc(F)c2c1C[C@@H](N(C1CCC1)C1CCC1)CO2 | -2.65% (inactive) | 
CC[C@@H](N)CNc1ccnc(-c2cc(-c3cnn(C)c3)ccc2O)n1 | -8.94% (inactive) | 
Nc1nc(CC(=O)Nc2ccc(CCNCC(O)c3ccccc3)cc2)cs1 (stereo not given) | 3.81% (inactive) | 
FC(F)(F)c1cc(C(F)(F)F)c2ccc3nc(-c4nnco4)cn3c2n1 | 0% (inactive) | 
Cc1c(OCc2cccc(-c3ccc(C(=O)O)cc3)c2)cc2c(c1C)C(=O)C(C1CCCC1)C2 (stereo not given) | -5.85% (inactive) | 
CN(CCc1ccc(Nc2ncc(-c3cccnc3)s2)cc1)Cc1ccccc1 | 10.5% (inactive) | 
O=C(O)[C@@H]1C[C@H]2C[C@@H](CCc3nn[nH]n3)CC[C@H]2CN1 | -11.8% (inactive) | 
CN(C)CC(c1ccc(O)cc1)C1(O)CCCCC1 (stereo not given) | 12.6% (inactive) | 
CCOc1ccc(-n2c([C@@H](C)N(Cc3cccnc3)C(=O)Cc3ccc(OC(F)(F)F)cc3)nc3ncccc3c2=O)cc1 | 4.64% (inactive) | 
CC(C)c1ccc(-c2cc(=O)c3ccccc3o2)cc1 | -6.77% (inactive) | 
Cc1cc(C)c(-c2csc(NC(=O)c3ccccc3)n2)c(C)c1 | 3.12% (inactive) | 
O=C(c1ccc(F)cc1)C1CCN(CCn2c(=O)nc3n(c2=O)CCCC3)CC1 | -8.58% (inactive) | 
CCOC(=O)CCC(=O)O[C@H]1[C@H](O[C@@H]2[C@@H](C)[C@H](O[C@H]3C[C@@](C)(OC)[C@@H](O)[C@H](C)O3)[C@@H](C)C(=O)O[C@H](CC)[C@@](C)(O)[C@H](O)[C@@H](C)C(=O)[C@H](C)CC2(C)O)O[C@H](C)C[C@@H]1N(C)C (stereo not given in full) | 5.36% (inactive) | 
CC(C)c1nc(-c2ccc(NC(=O)Nc3cccc(C(F)(F)F)c3)c3ccccc23)c2c(N)nccn12 | 22.3% (inactive) | 
C[C@@H]1C(=O)O[C@H]2CC34[C@H]5C[C@@H](C(C)(C)C)C36[C@@H](OC(=O)[C@@H]6O)OC4(C(=O)O5)[C@]21O (stereo not given in full) | 17% (inactive) | 
CC(=O)N(C)C1(c2ccccc2)CCN(CCC[C@]2(c3ccc(Cl)c(Cl)c3)CCCN(C(=O)c3ccccc3)C2)CC1 | 10.5% (inactive) | 

SMILES | activity change, negative = inhibition | Potency
COc1ccc(C(=O)NCc2cc(C(C)C)no2)cc1OC1CCN(C)CC1 | -10.7% (inactive) | 
Cc1onc(-c2ccccc2)c1C(=O)N1CCN(c2ccc([N+](=O)[O-])cc2Cl)CC1 | -17.1% (inactive) | 
C=C[C@]1(C)C[C@@H](OC(=O)CSC2C[C@H]3CC[C@@H](C2)N3C)[C@]2(C)[C@H](C)CC[C@]3(CCC(=O)[C@H]32)[C@@H](C)[C@@H]1O (stereo not given in full) | 9.68% (inactive) | 
COc1cc(-n2cnc3cc(-c4ccc(Cl)cc4)sc3c2=O)ccc1OCCN1CCCC1 | 14.5% (inactive) | 
COc1cc(N2CCOCC2)ccc1NC(=O)c1csc(-c2cccnc2)n1 | -9.96% (inactive) | 
CNc1nc(NCc2ccc(NS(C)(=O)=O)cc2Cl)cc(-c2ccccn2)n1 | 40.3% (inactive) | 
O=C(NCc1cccc(O)c1)c1cc2cc(F)ccc2[nH]1 | -1.57% (inactive) | 
CC(C)(C)c1ccc2c(c1)CC[C@H]2NC(=O)Nc1cccc2[nH]ncc12 | 2.93% (inactive) | 
COc1cccc(N2CCN(C3=Nc4c(F)cccc4[C@H](CC(=O)O)N3c3cc(C(F)(F)F)ccc3OC)CC2)c1 | 10.1% (inactive) | 
CC1(C)CC(NC(=O)C(=O)Nc2ccc(Br)cc2)CC(C)(C)N1 | 2.25% (inactive) | 
Cc1cc(C(=O)Cn2cc(C#N)ccc2=O)c(C)n1Cc1ccccc1 | -1.66% (inactive) | 
Cc1cccc(C)c1OCc1cc(C(=O)N2CCC(c3ccncc3)CC2)no1 | 1.7% (inactive) | 
COc1c(F)cccc1C(=O)N1C[C@@H](C)CC[C@H]1CNc1ccc(Br)cn1 | 5.95% (inactive) | 
CNc1cc(OC)c(C(=O)N[C@@H]2CCN(Cc3ccccc3)[C@@H]2C)cc1Cl | -7.3% (inactive) | 
CC(C)[C@@H](c1ccc(C(F)(F)F)cc1CN(Cc1cc(C(F)(F)F)cc(C(F)(F)F)c1)c1nnn(C)n1)N1CCC(C(=O)O)CC1 | 3.49% (inactive) | 
O=C(Nc1ccc(S(=O)(=O)Nc2nccs2)cc1)C(c1ccccc1)c1ccccc1 | 12.5% (inactive) | 
Cc1ccc(-n2nc(C(C)(C)C)cc2NC(=O)Nc2cc(COc3cccnc3)[nH]n2)cc1 | 22.6% (inactive) | 
COc1ccc([C@H]2CNC(=O)C2)cc1OC1CCCC1 | -5.9% (inactive) | 
COC(=O)c1sccc1S(=O)(=O)Nc1ccc(Nc2ccccc2)cc1OC | -12.3% (inactive) | 
CCN[C@@H]1C[C@H](N)[C@@H](O[C@H]2OC(CN)=CC[C@H]2N)[C@H](O)[C@H]1O[C@H]1OC[C@](C)(O)[C@H](NC)[C@H]1O |  | inactive
